# In the library only some 1.5% were active in any assay of this set; here they are far more common.
# PvdQ acylase – P. aeruginosa PvdQ acylase inhibition | AID 488965 | inhibition, % at 10 µM | purified PvdQ acylase, fluorescence plate reader | actives 0.063% (n = 340,000); in the data active means inhibition above about 30%, passing the limit was not always enough; inconclusive means no clear call, values can overlap the other calls;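 further: 0% = vehicle neutral wells and 100% = reference inhibitor wells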
# Glyco luc inh – N-linked glycosylation inhibition | D54 ERlucT glycosylation luciferase reporter, 24 h; percent of 100 nM tunicamycin response | reporter increase, % at 12.5 µM | actives 0.23% (n = 360,000);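 active means mean luciferase reporter signal, scaled so untreated is 0 and the glycosylation-blocking control 100, at or above a set limit in every replicate; inconclusive means mean reaches the limit but not every replicate does; inactive means mean below the limit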;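 further: luciferase carries N-glycosylation sites so blocking glycosylation raises the light; 0% = median of neutral control wells and 100% = median of 100 nM tunicamycin wells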
# CFTR F508del cor – correctors of CFTR F508del function in bronchial epithelial cells; CFBE cells, YFP halide quenching; stimulated with forskolin plus potentiator P3; % fluorescence drop versus neutral controls; activity (quench increase), % at 7.58 µM; actives 0.36% (n = 350,000);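 active means mean added fluorescence quench of at least 8% versus neutral control, with both replicates also reaching 8%; inconclusive means only one of the mean or replicate conditions met; inactive means mean below 8% and not both replicates reaching 8%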;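 further: cells transiently co-express mutant CFTR-F508del with the halide-sensitive YFP; corrector assay measuring rescue of mutant channel to the surface after 24 h compound exposure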
# RAD52 anneal inh – blocks human RAD52 DNA annealing; P43351; recombinant RAD52 DNA annealing, FRET fluorescence; inhibition, % at 18.7 µM; actives 0.46% (n = 360,000); AID 651710;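 active means every replicate showing at least 50% inhibition; inconclusive means mean inhibition at least 50% but not in every replicate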
# Target sequence (P43351 whole entry, looked up): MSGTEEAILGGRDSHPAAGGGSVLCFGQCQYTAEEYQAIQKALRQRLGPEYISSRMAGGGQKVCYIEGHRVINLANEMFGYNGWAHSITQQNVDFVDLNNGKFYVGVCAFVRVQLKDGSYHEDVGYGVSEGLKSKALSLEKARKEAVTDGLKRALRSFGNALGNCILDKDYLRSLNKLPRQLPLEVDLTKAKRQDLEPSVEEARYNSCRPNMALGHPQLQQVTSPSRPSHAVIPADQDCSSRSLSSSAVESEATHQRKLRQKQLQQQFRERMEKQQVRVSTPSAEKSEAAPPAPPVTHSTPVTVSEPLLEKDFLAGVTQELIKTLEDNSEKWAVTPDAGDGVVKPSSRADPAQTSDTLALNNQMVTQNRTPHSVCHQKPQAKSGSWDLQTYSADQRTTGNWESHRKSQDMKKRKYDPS
# dFosB act-1 – mouse delta FosB homodimer activation | P13346 | purified delta FosB, TAMRA-CDK5 oligo fluorescence polarization; percent of positive-control signal above neutral wells | activation, % at 25 µM | actives 0.99% (n = 340,000) | AID 493131;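 active means mean activation above about 17%, with every replicate also reaching it, limit read from the data, passing the limit was not always enough; inconclusive means only one of the two conditions met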
# RAD54 inh – blocks human RAD54 Holliday junction branch migration. actives 0.14% (n = 360,000). FAM/BHQ fluorescence. Q92698. inhibition, % at 10.4 µM;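 active means mean normalized replicate activity at least 40 and at least half of replicates scoring 40 or more; inconclusive means only one of the two criteria met; inactive means mean below 40 and under half of replicates reaching 40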;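 further: 0% = median of neutral control wells and 100% = median of positive control wells; inhibitors cause a drop in the FAM fluorescence signal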
# dFosB act-2 – delta FosB (mouse) homodimer activation; 2,400 tested, under 10 active; shares compounds with dFosB act-1; purified delta FosB, TAMRA-CDK5 oligo fluorescence polarization; normalised: neutral wells 0, positive control 100; AID 588690; activation, % at 24.9 µM;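 active means highest replicate activation at or above 34% and every replicate reaching that threshold; inconclusive means meets only one of the two criteria; inactive means meets neither criterion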;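 further: higher polarization means more probe DNA bound by delta FosB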
# * hit, by the source's call; ? = inconclusive; . = no result given.
SMILES,PvdQ acylase,Glyco luc inh,CFTR F508del cor,RAD52 anneal inh,dFosB act-1,RAD54 inh,dFosB act-2
Cc1ccc(-c2cnc3c(c2)C(=O)N([C@@H](C)CO)C[C@@H](C)[C@@H](CN(C)C(=O)c2cccnc2)O3)cc1,.,.,-1,-6,.,11,.
CC(=O)Nc1cccc(NC(=O)Nc2cccc3ccccc23)c1,9,4,-1,-6,21*,6,-3
COc1ccc(-n2c(SCC(=O)N3CCc4ccccc43)nnc2-c2c[nH]c3ccccc23)cc1,-2,1,0,-7,49*,2,3
O=C(COc1c(Br)cc(Br)cc1Br)N/N=C/c1ccco1,-8,5,.,.,31*,-5,5
COc1ccc2c3c(n(C)c2c1)[C@H](CO)N(C(=O)CC1CC1)CC31CCN(C(=O)C2CCCC2)CC1,.,.,0,-1,.,.,.
O=C(C[n+]1cnn(CC(=O)c2ccc(Cl)cc2Cl)c1)c1ccc([N+](=O)[O-])cc1,-12,15,.,-14,32*,.,2
Cc1ccc(C)c(N2CCN(C(=O)Cn3c(=O)oc4cc(S(=O)(=O)N5CCCC5)ccc43)CC2)c1,-16,-6,1,-14,35*,0,2
CCOc1ccc2nc(N(CCN(C)C)C(=O)c3cc4ccccc4cc3OC)sc2c1,-6,-2,.,.,48*,16,8
CO[C@H]1CN(C)C(=O)c2ccc(NC(=O)Cc3ccccc3)cc2OC[C@H](C)N(C(=O)c2ccccc2F)C[C@H]1C,.,.,-2,-6,.,2,.
O=C(COC(=O)c1cc(=O)[nH]c2ccccc12)Nc1ccc(Cl)cn1,-10,1,-1,-42,19*,-13,1
C/C=C/c1cnc2c(c1)C(=O)N([C@H](C)CO)C[C@H](C)[C@@H](CN(C)S(=O)(=O)c1ccccc1)O2,.,.,1,1,.,1,.
NC(=O)CC(NC(=O)Cc1cccc2ccccc12)c1ccc(NCc2ccc(F)cc2)c([N+](=O)[O-])c1 (stereo unspecified),-8,11,3,0,32*,4,-6
Cc1cccc(NC(=O)Cn2cc(C=O)c3ccccc32)c1,2,-2,0,-6,-3,8,.
CN(C)CCN(C(=O)/C=C/c1cccs1)c1nc2c(F)cc(F)cc2s1,-5,-1,.,.,53*,.,4
O=C(Nc1cccc(O)c1)c1cc(-c2ccc3c(c2)OCO3)on1,-13,-19,-2,-1,33*,-6,0
O=S(=O)(NC1CC1)c1ccc(S(=O)(=O)N2CCCC3(CCCCC3)C2)cc1,-6,10,.,.,16*,0,7
N=c1c(S(=O)(=O)c2ccc(Cl)cc2)cc2c(=O)n3ccccc3nc2n1CCN1CCOCC1,-12,-1,.,.,-1,4,.
COc1ccc2nc(NC(=O)c3ccc4ncsc4c3)sc2c1,11,-4,.,.,22*,-1,5
COCC(=O)N(C)C[C@H]1Oc2cc(-c3ccncc3)ccc2S(=O)(=O)N([C@@H](C)CO)C[C@H]1C,.,.,-1,6,.,-3,.
O=C(NNC(=O)c1ccc(NC(=O)c2ccccc2)cc1)Nc1ccccc1,8,-3,-2,-10,25*,.,-1
CC(=O)c1sc(NC(=O)CCS(=O)(=O)c2ccc(Cl)cc2)nc1C,-12,-14,2,-3,21*,.,0
O=C(Nc1ccccc1)NC1(c2cn(CC(=O)N3CCN(c4ccccc4)CC3)nn2)CCCCC1,.,.,1,8,.,-8,.
Cc1nn2c(COc3ccc(NC(=O)c4ccccc4Cl)cc3)nnc2c2ccccc12,4,9,.,.,26*,2,-3
O=C(COc1ccc(Cl)cc1)Nc1ccc(NC(=O)c2ccco2)cc1,-10,-1,2,6,25*,.,9
CS(=O)(=O)N1C[C@@H](O)COC[C@@H]2O[C@H](CC(=O)NCc3ccc(-c4ccccc4)cc3)CC[C@H]21,.,.,-2,36,.,-24,.
SMILES,PvdQ acylase,Glyco luc inh,CFTR F508del cor,RAD52 anneal inh,dFosB act-1,RAD54 inh,dFosB act-2
Cc1ccc(CN(C#N)c2nc(C)cc(C)n2)cc1,12,0,.,.,-2,-11,.
Nc1c(S(=O)(=O)c2cccs2)c2nc3ccccc3nc2n1Cc1cccs1,-13,-4,.,.,26*,1,0
Cc1ccc(COc2ccsc2C(=O)NNC(N)=S)cc1,-4,0,0,-18,28*,.,0
CCN(CC)c1ccc(/C=N/NC(=O)c2ccco2)cc1,-10,-1,.,.,5,5,.
c1cncc(-c2nc(N3CCOCC3)c3c4c(sc3n2)CCC4)c1,6,11,3,-1,-13,2,.
COc1ccc(-c2nc(Cn3c(SCc4ccc(C)cc4)nc4ccncc43)c(C)o2)cc1OC,1,-3,-1,-44,39*,5,3
O=c1c2ccccc2oc2ccc(C#CC3(O)CCCCC3)cc12,-13,-18,2,-19,-12,-9,.
COc1ccc(-c2nn(C)c(=O)c3ccccc23)cc1NC(=O)Cn1nc(-c2ccccc2)c2ccccc2c1=O,-7,-1,.,.,19*,-2,-1
CCCNC(=O)CCCCn1c(=S)[nH]c2c([nH]c3ccc(OC)cc32)c1=O,-5,1,1,-5,10,.,.
CCN1/C(=C/c2ccc3ccccc3[n+]2CCCS(=O)(=O)[O-])C=Cc2cc(C)ccc21,4,-2,-7,-40,-8,7,.
CCOc1ccc2nc(N(CCN(C)C)C(=O)/C=C/c3cccs3)sc2c1,0,-2,.,.,32*,5,6
CC1(C)Cc2c(c(-c3ccco3)nc3sc4c(NCC5CCCO5)ncnc4c23)CO1 (stereo unspecified),-19,-3,.,.,-15,.,.
O=C(Nc1ncc(Cc2ccc(C(F)(F)F)cc2)s1)c1ccc(-c2cccc([N+](=O)[O-])c2)o1,-5,-5,.,.,13,.,.
CCC(C)C(NC(N)=O)C(=O)Nc1ccc(OCc2ccccc2)cc1 (stereo unspecified),-7,-1,-1,-8,43*,-1,6
Cc1cc2c(cc(C(=O)OC(C)C(=O)NCc3ccccc3)n2C)o1 (stereo unspecified),5,0,7,-2,15,2,.
O=C(Cn1nc(-c2ccccc2)ccc1=O)Nc1ccc(NC(=O)c2ccccn2)cc1,-7,-9,-3,-9,25*,-12,0
C[C@@H]1CN([C@@H](C)CO)S(=O)(=O)c2ccc(C#CCC3CCCC3)cc2O[C@H]1CN(C)C,.,.,0,-13,.,0,.

# Compound activity as filed in PubChem.
